The text below walks through data of PubChem BioAssay.

Assay [1] is described as follows: resazurin metabolic signal in HepG2 cells – cell-based, resazurin fluorescence, 24 h, PK04 Diversity Set, profiling panel (AID 1172). Further: test concentration not given here. The note with it: HepG2 viability, higher = more signal. (The colour change of resazurin is a common sign of viable cells or microbes.)
A short description of assay [2]: budding yeast growth changes without added modifier – OD600, strain BY4716, 24 h, basal condition, primary screen (AID 1173). Particulars: S. cerevisiae BY4716 growth, OD600, 24 h; higher = more signal, called active from +8 up or from −8 down.
Assay [3] can be described thus: viability profiling in MM1S myeloma cells – cell-based, resazurin fluorescence, basal, 24 h, PK04 Diversity Set, profiling panel (AID 1174).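 Further: MM1S multiple myeloma cell line; test concentration not given here.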 The note with it: higher = more signal, called active from +8 up or from −8 down.
The target of assay [4] is Dihydroorotate dehydrogenase (quinone), mitochondrial (Plasmodium falciparum (isolate 3D7)) (UniProt Q08210). Nature of the assay: inhibition of P. falciparum DHODH – biochemical, C-terminal His tag, absorbance 600 nm, primary screen (AID 1175).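 Further: recombinant parasite enzyme with a five histidine tag at its C terminus; test concentration not given here.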 The note with it: PfDHODH enzyme, DCIP absorbance 600 nm; higher = more signal, called active from +8 up or from −8 down.
Assay [5] is described as follows: inhibition of PAO1 biofilm formation – strain PAO1, LB-PBS medium, absorbance 600 nm, primary screen (AID 1176). Further: test concentration not given here. Particulars: P. aeruginosa PAO1 growth/biofilm, A600, 12 h; higher = more signal.
Assay [6] can be described thus: growth modulation of vineyard yeast isolate – strain RM11-1a, OD600, basal, 24 h, primary screen (AID 1177).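 Further: cultures grown under basal conditions with no added stressor; test concentration not given here.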 The note with it: S. cerevisiae RM11-1a growth, OD600, 24 h; higher = more signal, called active from +8 up or from −8 down.
The nature of assay [7]: growth of efflux-deficient E. coli DRC39 – strain DRC39, OD650, 24 h, E. coli filamentation inducers, primary screen (AID 1178).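 Further: growth measured as culture turbidity by optical density at 650 nm; test concentration not given here.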 Particulars: E. coli DRC39 acrAB, higher = more signal, called active from +8 up or from −8 down.
Assay [8] in a line: growth of efflux-deficient E. coli DRC39 – strain DRC39, OD650, 48 h, E. coli filamentation inducers, primary screen (AID 1179).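 Further: screen aims at cell division blockers that make cells filament.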 Particulars: E. coli DRC39 delta-acrAB growth, higher = more signal, called active from +8 up or from −8 down.
A short description of assay [9]: viability profiling in RPMI8226 myeloma cells – cell-based, resazurin fluorescence, basal, 24 h, PK04 Diversity Set, profiling panel (AID 1180).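 Further: RPMI8826 multiple myeloma cell line at 5000 cells per well; test concentration not given here.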 The note with it: higher = more signal.
Assay [10] concerns the target E3 ubiquitin-protein ligase XIAP (Homo sapiens) (UniProt P98170). Nature of the assay: small molecules binding XIAP protein – biophysical, small-molecule microarray, fluorescence 635 nm, primary screen (AID 1181).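 Further: score merges 667 nm emission and signal to noise over triplicate slides.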 The note with it: higher = more signal.

Each structure is given as a SMILES string. Calls of active or inactive are those of the source. Unless noted, how the calls were made is not given here.

Sequence of Dihydroorotate dehydrogenase (quinone), mitochondrial (Plasmodium falciparum (isolate 3D7)) (Q08210 whole entry, looked up): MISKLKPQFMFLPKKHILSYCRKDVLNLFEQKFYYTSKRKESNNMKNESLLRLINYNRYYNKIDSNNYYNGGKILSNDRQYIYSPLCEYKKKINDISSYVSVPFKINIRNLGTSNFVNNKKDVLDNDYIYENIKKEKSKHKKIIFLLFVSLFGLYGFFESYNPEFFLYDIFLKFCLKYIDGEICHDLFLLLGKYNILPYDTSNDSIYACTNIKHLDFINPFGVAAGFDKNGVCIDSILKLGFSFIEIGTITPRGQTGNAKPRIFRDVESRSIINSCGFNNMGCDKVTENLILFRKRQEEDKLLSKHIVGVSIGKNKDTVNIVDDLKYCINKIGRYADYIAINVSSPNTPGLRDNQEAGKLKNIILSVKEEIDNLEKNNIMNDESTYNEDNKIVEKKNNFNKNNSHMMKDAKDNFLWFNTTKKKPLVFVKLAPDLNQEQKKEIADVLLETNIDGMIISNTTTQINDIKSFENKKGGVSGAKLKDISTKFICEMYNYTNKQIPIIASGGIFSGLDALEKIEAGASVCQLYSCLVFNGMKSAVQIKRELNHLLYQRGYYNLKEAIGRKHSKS
Sequence of E3 ubiquitin-protein ligase XIAP (Homo sapiens) (P98170 whole entry, looked up): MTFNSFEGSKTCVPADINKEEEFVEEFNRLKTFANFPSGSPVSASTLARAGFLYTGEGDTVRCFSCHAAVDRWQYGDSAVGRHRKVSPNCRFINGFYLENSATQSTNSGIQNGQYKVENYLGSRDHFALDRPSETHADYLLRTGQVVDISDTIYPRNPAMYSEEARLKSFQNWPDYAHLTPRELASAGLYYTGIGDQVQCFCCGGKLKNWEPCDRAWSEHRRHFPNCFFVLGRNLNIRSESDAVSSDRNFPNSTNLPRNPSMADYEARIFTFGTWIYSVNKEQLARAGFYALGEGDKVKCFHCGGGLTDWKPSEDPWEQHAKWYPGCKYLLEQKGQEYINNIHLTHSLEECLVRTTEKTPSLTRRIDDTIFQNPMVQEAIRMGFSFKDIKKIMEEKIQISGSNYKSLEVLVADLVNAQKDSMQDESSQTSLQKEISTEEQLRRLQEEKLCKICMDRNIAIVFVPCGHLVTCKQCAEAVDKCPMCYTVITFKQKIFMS

As for `COC(=O)c1ccc(C#CC(NP(=O)(c2ccccc2)c2ccccc2)c2ccccc2)cc1` (stereo not given), the z-score in assay [1] is -0.0848; in [2], 0.441 (inactive); in assay [3], 0.693 (inactive); in [5], 0.231 (inactive); in assay [6], 0.919 (inactive); in [7], 0.37 (inactive). The results for the z-score in assay [8] and in assay [9] were 0.369 (inactive) and 1.26, respectively. The composite z-score in assay [4] is -3.37 (inactive); in [10] it was 0.063.

For the molecule `COc1ccc([C@H]2C[C@H]3C(Br)=C[C@]2(OC)C(=O)[C@]32CO2)cc1`, the z-score is 0.531 in [1]; -3.26 (inactive) in [2]; -0.677 (inactive) in assay [3]; 0.662 (inactive) in [5]; -0.173 (inactive) in assay [6]; 0.238 (inactive) in assay [7]. In addition, the z-score in assay [8] is 0.205 (inactive); in [9] it was -0.139. For the same molecule, the composite z-score in assay [4] is -0.314 (inactive); in [10], -0.0599.

Regarding `C=CCC(OC(C)=O)[C@@H]1[C@@H](N(Cc2ccc(-c3ccccc3)cc2)C(=O)c2ccc(-c3ccccc3)cc2)c2cc(OCCCO)ccc2N1C(=O)Cc1ccc(OC)cc1` (stereo not given in full), the z-score in assay [1] is -0.149; in [2], 0.335 (inactive); in assay [3], 0.108 (inactive); in assay [5], 0.0429 (inactive); in assay [6], -1.14 (inactive); in [7] it was -0.0223 (inactive). Also, the figures for the z-score in [8] and in assay [9] were 0.185 (inactive) and 0.202, respectively. The composite z-score in assay [4] was -0.979 (inactive); in assay [10], -0.0596.

With `CCOC(=O)C1=CC[C@@H](c2ccccc2)N(S(=O)(=O)c2ccc(C)cc2)[C@H]1C`, the z-score in assay [1] was 0.302; in assay [2], 1.11 (inactive); in assay [3], -0.209 (inactive); in [5], -0.0601 (inactive); in assay [6], 1.43 (inactive); in assay [7], -0.472 (inactive). The z-score was -0.4 (inactive) in assay [8] and -0.875 in assay [9]. Besides, the composite z-score in [4] is -1.18 (inactive); in assay [10], 0.0512.

For `COC(=O)Cn1c(C(=O)N2CCCC2)cc2c1C[C@H]1CN(C(=O)c3ccccc3)[C@@](Cc3ccccc3)(C(=O)OC)[C@@H]21`, the z-score in assay [1] is -0.103; in assay [2] it was 1.37 (inactive); in assay [3] it was -0.694 (inactive); in assay [5] it was 0.619 (inactive); in assay [6], 0.965 (inactive); in [7] it was -0.244 (inactive). In addition, the z-score in assay [8] was 0.172 (inactive); in assay [9], -1.34. Also, the composite z-score is 0.0393 (inactive) in assay [4] and 0.107 in assay [10].

`C[C@@H]1NC(=O)[C@H](Cc2ccccc2)NC(=O)[C@@]23C(=O)N[C@@H](Cc4ccccc4)C2[C@H](C)[C@@]2(C)O[C@H]2C3/C=C/C/C=C\CNC1=O` (stereo not given in full): the z-score in assay [1] is -0.51; in assay [2] it was -0.256 (inactive); in [3] it was -0.0224 (inactive); in [5], 0.236 (inactive); in assay [6], 0.657 (inactive); in assay [7] it was -0.593 (inactive). Further, the z-score in assay [8] is -0.514 (inactive); in assay [9] it was -0.0497. Moreover, the composite z-score is 0.398 (inactive) in assay [4] and -0.119 in [10].

In the case of `C#CCCCON=C1C[C@@H](O)[C@@H](O)[C@@H]2[C@@H]3C(=O)N(Cc4ccc5c(c4)OCO5)C(=O)[C@@H]3CC[C@@H]12`, the z-score in assay [1] is 0.606; in assay [2] it was 0.532 (inactive); in assay [3], 0.241 (inactive); in assay [5] it was -0.993 (inactive); in [6], 0.577 (inactive); in assay [7], 0.571 (inactive). In addition, the values for the z-score in assay [8] and in [9] were 0.186 (inactive) and 1.42, respectively. Also, the results for the composite z-score in assay [4] and in [10] were 0.175 (inactive) and 0.0785, respectively.

As to `Cc1cc(C)c(C(O)C2C=CC3C(=O)N(C)C(=O)C3N2N2CCCCC2)c(C)c1` (stereo not given), the z-score in [1] is 0.0632; in [2], 0.361 (inactive); in assay [3], -1.09 (inactive); in assay [5], 0.875 (inactive); in assay [6] it was -0.136 (inactive); in assay [7], -0.894 (inactive). Moreover, the z-score in assay [8] is -0.435 (inactive); in [9], -1.02. Moreover, the results for the composite z-score in [4] and in [10] were -0.416 (inactive) and 0.305, respectively.

As for `O=C1OCCC/C=C\[C@H]2OC34C=CCN(CCN5CCOCC5)C(=O)[C@H]3N(CCCCCO)C(=O)[C@@H]4C12` (stereo not given in full), the z-score was -0.567 in assay [1]; -0.0575 (inactive) in assay [2]; -0.193 (inactive) in assay [3]; -0.0432 (inactive) in [5]; -0.634 (inactive) in assay [6]; 0.157 (inactive) in assay [7]. Further, the z-score in assay [8] was 0.0435 (inactive); in [9], 0.0501. Moreover, the composite z-score in assay [4] was 0.286 (inactive); in assay [10] it was -0.124.

Take `CCC1=C2CN(Cc3ccccc3Br)[C@@H]([C@@H](O)Cc3ccccc3)C2C=CCC1` (stereo not given in full): the z-score in assay [1] was 0.596; in [2], -5.76 (inactive); in [3] it was -1.3 (inactive); in assay [5] it was -0.693 (inactive); in assay [6] it was -0.177 (inactive); in assay [7], 1 (inactive). Moreover, the z-score is 0.441 (inactive) in assay [8] and -1.25 in assay [9]. In addition, the composite z-score was -2.74 (inactive) in assay [4] and 0.0451 in assay [10].

For the molecule `Cc1ccc(S[C@]2(C(=O)O)CC(=O)N(Cc3cc(C(F)(F)F)cc(C(F)(F)F)c3)[C@@H]2c2ccc(CO)cc2I)cc1`, the z-score was -0.101 in [1]; -3.06 (inactive) in assay [2]; -2.57 (inactive) in assay [3]; -0.481 (inactive) in assay [5]; 0.555 (inactive) in [6]; 0.0907 (inactive) in [7]. Further, the z-score was -0.0983 (inactive) in assay [8] and -1.47 in [9]. Besides, the composite z-score in assay [4] is 0.0643 (inactive); in assay [10], -0.136.

`N#Cc1ccc(NN2C(C(O)c3ccc(I)cc3)C=CC3C(=O)N(c4ccccc4)C(=O)C32)cc1` (stereo not given): the z-score in [1] is -1.59; in [2], 0.179 (inactive); in [3], -1.34 (inactive); in assay [5] it was 0.944 (inactive); in [6] it was 0.62 (inactive); in assay [7] it was -0.904 (inactive). Further, the results for the z-score in assay [8] and in assay [9] were -0.397 (inactive) and -0.328, respectively. The composite z-score was -0.165 (inactive) in [4] and -0.256 in [10].
